The values below come from PubChem BioAssay (NCI).

Each structure is given as a SMILES string. Compounds without any hit were thinned out: in the full panel of roughly 79,000, 15% have a hit. Activity calls are given as the source filed them. Rule as the data show it: active = growth inhibition above about 70%; inactive = the rest.

The nature of this assay: NCI Yeast Anticancer Drug Screen. Data for the mec2-1 strain (AID 157). The following applies: S. cerevisiae mec2-1 strain, at 1.2 µM, hits give high values. The method, boiled down:
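Each compound was tested on mec2-1 yeast, a strain altered in DNA damage repair or cell cycle control. Growth inhibition is reported relative to vehicle.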
For `CS(=O)(=O)SCc1ccc([N+](=O)[O-])cc1`, the growth inhibition was 3% (inactive).

As to `Cc1csc(=S)n1OC(=O)NC1CCCCC1`, the growth inhibition was -11% (inactive).

Turning to `CCOc1ccc(NC(=O)C2=C(C)NC(C)=C(C(=O)Nc3ccc(OCC)cc3)C2c2cccc([N+](=O)[O-])c2)cc1`, the growth inhibition was -1% (inactive).

As to `CC(C)(C)N=C(NO)c1ccccc1`, the growth inhibition was -3% (inactive).

As for `CCCCC/C(=C(\C#N)C(=O)OCC)c1ccccc1`, the growth inhibition was -7% (inactive).

On to `O=C(NCCCl)Sc1ccc(Cl)cc1`, for which the growth inhibition was 1% (inactive).

Regarding `O=C1Nc2ccc(Br)cc2C1=Nc1ccc2c(c1)OCO2`, the growth inhibition is -59% (inactive).

For `CCC(C)OC(=O)Nc1ccc(C)c(NC(=O)OC(C)CC)c1` (centres undefined), the growth inhibition was -2% (inactive).

As for `O=C(O)c1cc2ccc(Cl)cc2c(O)c1C1=CCCCC1`, the growth inhibition is 22% (inactive).

Consider `CN(C)Cc1cc(N=Nc2ccc(Cl)cc2)ccc1OC(=O)c1ccccc1`, for which the growth inhibition was -3% (inactive).

On to `CN1CCN(C(=O)/C=C/C(=O)c2ccccc2)CC1`, for which the growth inhibition was 2% (inactive).

As to `CCCC/C=C/C(C)(C(=O)OCC)C(=O)OCC`, the growth inhibition was -2% (inactive).

For `Cc1nc(-c2cc3cc([N+](=O)[O-])ccc3oc2=O)cs1`, the growth inhibition is -15% (inactive).

Take `Cc1nc2ccccc2nc1NNc1ccccc1`: the growth inhibition was -2% (inactive).

With `CN(C)[C@@H]1C(=O)C(C(N)=O)=C(O)[C@@]2(O)C(=O)C3=C(O)c4c(O)cccc4C[C@H]3C[C@@H]12`, the growth inhibition was -5% (inactive).

Consider `COc1ccc(NC(=O)CC2SC(=Nc3ccccc3C)NC2=O)c([N+](=O)[O-])c1` (centres undefined), for which the growth inhibition was 1% (inactive).

`COc1cc(O)c2c(c1O)C(=O)c1cc(C)ncc1C2=O`: the growth inhibition was 10% (inactive).

As for `CSc1nnc(SC)nn1`, the growth inhibition was 9% (inactive).

Consider `COc1cc(/C=C2\CCC/C(=C\c3ccc(O)c(OC)c3)C2=O)ccc1O`, for which the growth inhibition was -1% (inactive).

Take `CN(C)CCNC(=O)c1cccc2cc([N+](=O)[O-])ccc12`: the growth inhibition is -6% (inactive).

With `CCC(C)(C)c1ccc(Oc2cccc(C(=O)O)c2)cc1`, the growth inhibition was -1% (inactive).

On to `CCCCCCSc1ncnc2[nH]ncc12`, for which the growth inhibition is -3% (inactive).

On to `CC(=O)Nc1ccc(/C=C/[N+](=O)[O-])cc1`, for which the growth inhibition was -1% (inactive).

Turning to `CCOC(=O)c1[nH]n(-c2ccccc2)c(=O)c1C=NC(=S)C(N)=S`, the growth inhibition was 5% (inactive).

With `CCCC(O)C1CC(C(C)C)CCC1C` (centres undefined), the growth inhibition was 0% (inactive).

Take `O=[n+]1c2ccccc2n([O-])c2cc(Br)ccc21`: the growth inhibition was 18% (inactive).

With `CN(C)CCNC(=O)c1cccc2c1Oc1c(cccc1[N+](=O)[O-])O2`, the growth inhibition is -12% (inactive).

As to `Nc1ncc(-c2ccc(Br)cc2)s1`, the growth inhibition is -22% (inactive).

With `Cc1cc2cc3cc(C)c(N)cc3nc2cc1N`, the growth inhibition is -18% (inactive).

For `CC12C(=O)OC(=O)C(c3ccccc31)c1ccccc12`, the growth inhibition was -5% (inactive).

On to `c1ccc2c(OCC3CO3)cccc2c1` (centres undefined), for which the growth inhibition is 1% (inactive).

Take `CCOC(=N)c1ccc(O)c(OC)c1`: the growth inhibition is 0% (inactive).

Turning to `Nc1cc(N)c(N=Nc2cccc3c(S(=O)(=O)O)cccc23)cc1N=Nc1cc([N+](=O)[O-])ccc1O`, the growth inhibition was 1% (inactive).

On to `COC(=O)Oc1cc(Cl)c(Cl)cc1Cl`, for which the growth inhibition is 0% (inactive).

Regarding `O=C(O)C1CC(c2ccccc2)=NN1c1ccccc1` (centres undefined), the growth inhibition was -45% (inactive).

`COc1cc([C@@H]2c3cc4c(cc3[C@@H](Nc3ccc(NC(=O)c5cc([N+](=O)[O-])cn5C)cc3)[C@H]3COC(=O)[C@H]23)OCO4)cc(OC)c1O`: the growth inhibition was -16% (inactive).

For the molecule `O=C(O)c1ccccc1/C=N/N=C1c2ccccc2-c2ccccc21`, the growth inhibition was -2% (inactive).

On to `O=C1CC(=O)c2ccccc21`, for which the growth inhibition was 1% (inactive).

In the case of `Nc1ncnc2c1ncn2C1OC(CO)CC1O` (centres undefined), the growth inhibition was -7% (inactive).
